Experimental data as given in the supplement of paper PMC6555819.

Assays:
Experiment in all cases: PBM binding z-score (relative to random genomic background probes); higher = stronger binding; sequences stand for … in GC…GCGATTGACAGCGTAGAATGAAGG
[1] = system: FXR:RXRa (NR concentration 270 nM, RXRa partner concentration 90 nM)
Procedure, shortened: (§1)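 Custom Agilent 4×180K protein-binding microarrays carried double-stranded probes. Their 34-nt variable regions held direct-repeat seeds, single-nucleotide variants, half-site ablations and random human genomic background sequences. Arrays were incubated 1 h with ligand-free nuclear receptor dimers in PBS pH 7.4, 2% milk, 0.02% Triton X-100, 1 mM DTT, 0.2 mg/mL BSA and 0.4 mg/ml salmon testes DNA. Antibodies against each partner (one per run) detected binding, and scanned fluorescence was regression-normalized. Binding z-scores use random background probes as reference.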

[2] = system: LXRa:RXRa (NR concentration 270 nM, RXRa partner concentration 90 nM)
Procedure, shortened: as §1

[3] = system: LXRa homodimer (NR concentration 270 nM)
Procedure, shortened: as §1

[4] = system: LXRb:RXRa (NR concentration 270 nM, RXRa partner concentration 90 nM)
Procedure, shortened: as §1

[5] = system: LXRb homodimer (NR concentration 270 nM)
Procedure, shortened: as §1

[6] = system: PPARa:RXRa (NR concentration 270 nM, RXRa partner concentration 90 nM)
Procedure, shortened: as §1

[7] = system: PPARg:RXRa (NR concentration 180 nM, RXRa partner concentration 90 nM)
Procedure, shortened: as §1

[8] = system: PPARg:RXRa 270nM:90nM, anti-RXR (NR concentration 270 nM, RXRa partner concentration 90 nM)
Procedure, shortened: as §1

[9] = system: PPARg:RXRa 30nM:10nM, anti-RXR (NR concentration 30 nM, RXRa partner concentration 10 nM)
Procedure, shortened: as §1

[10] = system: PPARg:RXRa 90nM:30nM, anti-RXR (NR concentration 90 nM, RXRa partner concentration 30 nM)
Procedure, shortened: as §1

[11] = system: PPARg:RXRa DBDmut IVT, anti-RXR (DBD mutation: RXRa K156A/R161A, NR concentration 270 nM, RXRa partner concentration 90 nM)
Procedure, shortened: as §1

[12] = system: PPARg:RXRa IVT, anti-PPARg (NR concentration 270 nM, RXRa partner concentration 90 nM)
Procedure, shortened: as §1

[13] = system: PPARg DBDmut:RXRa IVT, anti-PPARg (DBD mutation: PPARg1 K132A/R137A, NR concentration 270 nM, RXRa partner concentration 90 nM)
Procedure, shortened: as §1

[14] = system: PPARg DBDmut IVT, anti-PPARg (DBD mutation: PPARg1 K132A/R137A, NR concentration 270 nM)
Procedure, shortened: as §1

[15] = system: PPARg homodimer (NR concentration 180 nM)
Procedure, shortened: as §1

[16] = system: PXR:RXRa (NR concentration 270 nM, RXRa partner concentration 90 nM)
Procedure, shortened: as §1

[17] = system: PXR homodimer (NR concentration 270 nM)
Procedure, shortened: as §1

[18] = system: RARa:RXR (NR concentration 270 nM, RXRa partner concentration 90 nM)
Procedure, shortened: as §1

[19] = system: RARa homodimer (NR concentration 270 nM)
Procedure, shortened: as §1

[20] = system: RARb:RXRa (NR concentration 270 nM, RXRa partner concentration 90 nM)
Procedure, shortened: as §1

Sequence	PBM binding z-score [1]	PBM binding z-score [2]	PBM binding z-score [3]	PBM binding z-score [4]	PBM binding z-score [5]	PBM binding z-score [6]	PBM binding z-score [7]	PBM binding z-score [8]	PBM binding z-score [9]	PBM binding z-score [10]	PBM binding z-score [11]	PBM binding z-score [12]	PBM binding z-score [13]	PBM binding z-score [14]	PBM binding z-score [15]	PBM binding z-score [16]	PBM binding z-score [17]	PBM binding z-score [18]	PBM binding z-score [19]	PBM binding z-score [20]
TCATATAGGTCAATGCTAGGTGAAAGTCCGATCT	5.19	4.7	1.51	3.52	1.02	5	5.86	6.06	4.7	5.89	6.69	6.83	1.25	2.16	2.7	2.78	0.347	3.7	1.3	4.21
CCTAGCAGGCCAATCTGGGTCACTCAAGGCTTGA	1.5	1.42	-0.498	0.851	-1.04	3.1	1.69	2.6	-0.232	1.52	4.72	5.12	-1.06	-0.836	0.786	0.995	-0.679	1.17	-0.672	1.58
TCTAGTTTGTCAAAGGTCACACACTCGAAATGCG	6	5.79	5.08	5.68	2	6.11	8.39	8.19	7.6	8.39	2.53	4.9	1.7	3.34	4.88	5.82	1.78	6.66	2.78	4.98
TCTCGGAGGACACGAAGGTAAGAGCTTTCCAGAG	0.0947	-0.361	-0.534	-0.695	-1.37	-0.0207	-0.0725	0.91	2.21	1.39	1.18	-0.283	-1.16	-1.1	-1.58	-0.316	-1.01	-0.153	-0.725	1.25
CCTAGCAGGCCAATCTGGGTCACTCTAGGCTTGA	0.0739	0.774	-0.56	0.28	-1.07	2.36	1.46	1.75	-0.203	0.673	3.94	4.77	-0.959	-1.14	0.236	0.544	-0.524	1.17	-1.01	1.28
TCTTGTAGATCAATAGAGATTAAGAAAGTGCGCT	-0.285	0.252	-0.543	-0.171	-0.122	-0.000927	0.302	1.34	2.5	2.08	1.45	0.39	0.292	1.02	-0.0923	0.374	0.261	-0.0638	0.076	-0.192
ATCTCTAGGTAAAAAGTTCAGTGAAAGAGAGGAC	1.28	1.39	1.03	0.921	0.888	1.98	2.7	3.72	2.6	3.68	1.79	2.04	1.14	0.995	1.73	1.56	1.46	1.33	1.65	2.38
TAGCCTAGGTAATTCAGGGGCCAGTATAGAAAGC	-0.449	-0.444	-0.517	-0.109	-0.53	-0.0424	0.145	-0.169	-0.327	-0.103	-0.0164	0.234	0.0188	-0.116	-0.334	-0.507	-0.545	-0.256	-0.299	0.0227
ATCGAAAGGGCGAAGGTGAGTATACCCACCCGAA	0.199	0.432	-0.538	0.0351	-0.165	1.72	1.93	2.33	0.766	1.93	-0.906	0.809	0.146	-0.234	1.04	0.359	-0.166	1.03	-0.384	1.94
CATACAGGGTCAGTTAGGCCAGAGTAGGGACGGC	3.37	2.29	-0.0109	1.79	0.655	3.36	2.24	1.92	0.738	1.41	0.861	2.08	1	0.259	2.09	1.55	0.258	2.17	0.791	3.67
ACTAGTTGGTCAGCTGAGGTCAGACACAATTCGG	2.41	1.65	1.19	2.03	0.149	2.42	0.879	1.07	0.223	0.908	1.02	1.86	0.583	0.951	1.04	4.31	0.813	2.75	0.218	2.86
TCAGACAGGTGAAGGTAACTCCGGTACGCAGTCG	0.787	2.08	-0.352	0.966	-0.314	1.21	0.509	2.09	3.78	2.96	2.59	1.09	-0.276	-0.342	0.498	0.475	-0.04	0.651	0.0905	1.1
ATCGAAAGGCCGTGAGGTGAGTATACAGAAAGGC	0.424	0.135	-0.0346	-0.0132	-0.426	0.369	0.827	0.177	0.199	-0.0286	-0.822	0.492	0.487	1.17	-0.238	0.0278	-0.0636	0.885	0.0649	1.68
CCTACTGGGCCATCAGGTCATCGATATCAACGTT	1.37	1.07	0.687	1.38	-0.672	2.79	3.18	3.65	1.59	3.22	4.21	5.09	-0.466	-0.676	1.03	1.5	-0.0162	2.04	-0.0284	2.39
CCTAGCAGGCCAGGGTCACTCACGCATTTCGCTT	2.04	1.57	-0.247	1.73	-0.927	2.94	0.599	1.29	-0.606	0.36	0.345	0.942	-0.473	-1.26	1.45	2.31	-0.101	3.17	0.177	2.41
GATACAGGGTCAAGGCCGGAGTACGCGTATTGAT	6.13	4.13	0.0137	3.51	-0.495	5.66	5.78	5.32	1.81	3.85	2.69	3.81	-0.0401	0.122	1.8	3.56	0.0329	4.01	0.567	4.55
TCTGCTAGGTCAGTTGGACAGCTAACGAGCTGCC	0.721	0.508	-0.846	-0.0468	0.424	1.12	0.413	1.36	1.23	1.21	2.28	2.83	0.449	0.399	-0.587	-0.183	-1.13	-0.205	-1.3	3.26
GCTCGGAGGACAAGGTCTGAGCTTTGTCCGTAGA	-0.67	-0.493	-0.867	-0.602	-1.01	-0.36	-1.05	-0.462	-1.11	-1	-0.275	-0.493	-0.968	-1.01	-0.929	-0.656	-0.919	-0.399	-1.72	0.963
CCGACTGAGGCAGAAAGGTTACCATACCATCCGG	0.495	0.563	0.0475	0.877	-0.972	1.82	1.05	1.42	0.27	0.899	-0.0384	-0.0549	-1.78	-0.731	0.893	0.855	-0.109	1.69	0.393	1.62
GCTTGTAGATCAAGGTTAAGAAGGACTAAGCTAA	0.204	0.416	-0.49	0.546	-1.11	1.38	0.945	2.08	0.323	1.79	1.59	0.939	-0.676	0.139	-0.16	0.306	-0.0751	0.701	-0.375	0.923
CCTCGGAGGACGGAAGGTCAGAGCTGTCCGCTTT	1.07	1.43	-0.129	0.901	-1.26	1.57	-0.636	0.361	-0.964	-0.314	-0.591	-0.453	-1.93	-2.58	1.18	1.33	0.186	1.76	-0.121	2.6
CAAACTAGGTCAAAGGACAAAGTCGAGCCAACCA	4.29	3.41	0.833	2.68	0.636	5.81	10.2	8.77	8.72	9.77	8.09	8.38	2.59	0.234	1.32	1.72	0.313	3.01	0.239	4.03
CAAACTAGGTCGCGAAAGGTCAAAGTCGAATGAC	6.26	6.45	5.69	5.96	1.92	6.03	7.96	6.66	4.55	6.34	6.96	7.13	1.26	1.98	3.65	6.52	2.13	6.77	2.38	5.01
GCAGACAGGTGAAACGCAGGTAACTCATGGTGGC	-0.174	-0.103	-0.708	-0.224	-1.24	0.901	0.886	0.443	-0.0913	0.0978	1.08	0.828	-0.609	-0.755	-0.331	-0.113	-0.622	0.721	-0.93	0.653
CCGACTGTGGCATAAGGTTACCATAAGCCAGCCC	0.578	2.4	0.142	1.07	-0.834	1.36	0.99	1.57	-0.0445	0.844	1.12	0.305	-0.617	-0.541	0.621	0.365	0.018	0.961	0.166	0.964
GCTTGTAGATCAAGGTTGAGAAAGACTAAGCTAA	-0.651	-0.5	-0.84	-0.489	-0.831	1.3	2.27	3.37	1.77	3	0.308	0.797	-0.562	-0.558	-0.108	-0.354	-0.235	-0.162	-0.337	-0.367
GCATACAGGTGAAACGCAGGTAACTCAGGGTGGC	-0.0721	0.132	-0.487	-0.143	-0.74	1.35	1.04	0.609	-0.12	0.232	3.57	1.78	-0.446	-0.192	-0.115	-0.254	-0.513	0.243	-0.373	0.744
CGTGCTAGGTCAATGGTCAGCTAAAGCAGCTCGC	3.1	2.22	0.0909	1.37	-0.184	3.03	5.04	5.55	2.98	5.12	4.64	4.42	0.168	-1.05	1.65	0.869	-0.615	1.59	-0.282	3.77
TGTAGCAGGCCAGAGGGTCACTCAAGAGGTACGG	0.921	0.677	-0.568	0.665	-1.21	2.15	1.51	2.46	0.493	1.83	-1.03	1.1	-0.559	-0.849	0.876	1.39	-0.159	2.51	-0.395	2.35
